In PubChem BioAssay (NCATS):
Results filed as inconclusive are left out. Calls of active or inactive are those of the source. The call rests on the fitted dose curve; in most records, active means well fitted curve in the direction sought with a large enough effect; inconclusive means small, poorly fitted or top-dose-only effect, or another doubt; inactive means no such curve, though single readings can be large; an effect the other way counts as inactive or inconclusive.

Experiments:
[1] = qHTS of pediatric cancer cell lines to identify multiple opportunities for drug repurposing: Primary screen for TC32 cells (AID 1347089); further: nearly all actives have a fitted effect of over 60% in size; further: potency means the concentration at half of the fitted maximal effect
Outline: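 Measured quantity: luminescence from CellTiter-Glo, reflecting metabolically active TC32 cells following 48 h of compound. Curves came straight from multi-point titrations, with 8 or 11 points in primary and 11 in confirmatory screening.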

[2] = qHTS of pediatric cancer cell lines to identify multiple opportunities for drug repurposing: Primary screen for SJ-GBM2 cells (AID 1347091); further: potency means the concentration at half of the fitted maximal effect
Outline: (§1)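 Eight- or eleven-point concentration series, 48 h treatment at 37 degrees C in growth media; readout CellTiter-Glo luminescence. Potency and efficacy were taken from the concentration-response curves.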

[3] = qHTS of pediatric cancer cell lines to identify multiple opportunities for drug repurposing: Primary screen for A673 cells (AID 1347092); further: nearly all actives have a fitted effect of over 45% in size; further: potency means the concentration at half of the fitted maximal effect
Outline: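 Cells are plated, rested 5 h, dosed by pintool, incubated 48 h, then lysed with CellTiter-Glo and read by luminescence. DMSO is the neutral control; bortezomib at 2.3 uM final is the positive control.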

[4] = qHTS of pediatric cancer cell lines to identify multiple opportunities for drug repurposing: Primary screen for SK-N-MC cells (AID 1347093); further: potency means the concentration at half of the fitted maximal effect
Outline: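 Metabolically active cells were quantified by ATP-dependent luminescence (CellTiter-Glo, 15 min at room temperature) following 48 h treatment. Cells had been plated at 500-1,000 per well and settled for 5 h beforehand.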

[5] = qHTS of pediatric cancer cell lines to identify multiple opportunities for drug repurposing: Primary screen for BT-37 cells (AID 1347094); further: potency means the concentration at half of the fitted maximal effect
Outline: (§2)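 Viability was measured as metabolically active cells after 48 hours of treatment, read by CellTiter-Glo luminescence. Compounds were tested at multiple final concentrations, giving concentration-response curves.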

[6] = qHTS of pediatric cancer cell lines to identify multiple opportunities for drug repurposing: Primary screen for NB-EBc1 cells (AID 1347095); further: potency means the concentration at half of the fitted maximal effect
Outline: as §2

[7] = qHTS of pediatric cancer cell lines to identify multiple opportunities for drug repurposing: Primary screen for U-2 OS cells (AID 1347096); further: nearly all actives have a fitted effect of over 50% in size
Outline: (§3)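 Cells (500-1,000/well) in growth media were settled 5 h at 37 degrees C, then given compounds for 48 h. Viability was read as CellTiter-Glo luminescence. Primary runs used MIPE at 11 points (0.78 nM-46 µM) and NPC at 8 points (0.59 nM-46 µM); follow-ups used 11 points.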

[8] = qHTS of pediatric cancer cell lines to identify multiple opportunities for drug repurposing: Primary screen for Saos-2 cells (AID 1347097); further: nearly all actives have a fitted effect of over 40% in size; further: potency means the concentration at half of the fitted maximal effect
Outline: as §2

[9] = qHTS of pediatric cancer cell lines to identify multiple opportunities for drug repurposing: Primary screen for NB1643 cells (AID 1347099); further: potency means the concentration at half of the fitted maximal effect; nearly all actives have a fitted effect of over 50% in size
Outline: as §2

[10] = qHTS of pediatric cancer cell lines to identify multiple opportunities for drug repurposing: Primary screen for LAN-5 cells (AID 1347100); further: potency means the concentration at half of the fitted maximal effect
Outline: as §3

[11] = qHTS of pediatric cancer cell lines to identify multiple opportunities for drug repurposing: Primary screen for BT-12 cells (AID 1347101); further: nearly all actives have a fitted effect of over 25% in size; further: potency means the concentration at half of the fitted maximal effect
Outline: (§4)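 Cells (500-1,000/well) rested 5 h, then received compounds for 48 h; metabolically active cells were measured by CellTiter-Glo luminescence. Final concentrations spanned up to 46 µM (MIPE, 11-point) or 0.59 nM-46 µM (NPC, 8-point) in primary screens, 11-point in follow-ups.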

[12] = qHTS of pediatric cancer cell lines to identify multiple opportunities for drug repurposing: Primary screen for OHS-50 cells (AID 1347103); further: nearly all actives have a fitted effect of over 40% in size; further: potency means the concentration at half of the fitted maximal effect
Outline: as §4

[13] = qHTS of pediatric cancer cell lines to identify multiple opportunities for drug repurposing: Primary screen for RD cells (AID 1347104); further: nearly all actives have a fitted effect of over 55% in size; further: potency means the concentration at half of the fitted maximal effect
Outline: as §2

[14] = qHTS of pediatric cancer cell lines to identify multiple opportunities for drug repurposing: Primary screen for MG 63 (6-TG R) cells (AID 1347105); further: nearly all actives have a fitted effect of over 50% in size; further: potency means the concentration at half of the fitted maximal effect
Outline: as §2

[15] = qHTS of pediatric cancer cell lines to identify multiple opportunities for drug repurposing: Primary screen for control Hh wild type fibroblast cells (AID 1347106);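 further: series mostly up to about 46 µM; a drop in luminescence marks cytotoxicity and a rise apparent proliferation; nearly all actives have a fitted effect of over 55% in size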
Outline: as §3

[16] = qHTS of pediatric cancer cell lines to identify multiple opportunities for drug repurposing: Primary screen for Rh30 cells (AID 1347107); further: nearly all actives have a fitted effect of over 75% in size; further: potency means the concentration at half of the fitted maximal effect
Outline: as §3

[17] = qHTS of pediatric cancer cell lines to identify multiple opportunities for drug repurposing: Primary screen for DAOY cells (AID 1347090); further: nearly all actives have a fitted effect of over 55% in size; further: potency means the concentration at half of the fitted maximal effect
Outline: as §1

[18] = qHTS of pediatric cancer cell lines to identify multiple opportunities for drug repurposing: Primary screen for Rh18 cells (AID 1347102); further: nearly all actives have a fitted effect of over 65% in size; further: potency means the concentration at half of the fitted maximal effect
Outline: as §3

[19] = qHTS of pediatric cancer cell lines to identify multiple opportunities for drug repurposing: Primary screen for SK-N-SH cells (AID 1347098); further: nearly all actives have a fitted effect of over 65% in size; further: potency means the concentration at half of the fitted maximal effect
Outline: as §4

Measured: Potency

CC1(C)Cc2c(sc(NC(=S)NC(=O)c3ccccc3)c2C(=O)O)CO1
active: [3] 23.5 µM | [4] 1.66 µM | [9] 5.26 µM | [13] 33.2 µM
not listed: [17] | [18] | [19]
inactive: all other assays above

CCN(CC)CCOc1ccc(C(=C(Cl)c2ccccc2)c2ccccc2)cc1
inactive: [1] | [17] | [5] | [6] | [7] | [11] | [18] | [14] | [16]
active: [3] 29.6 µM

COC1CCC(N(C(=O)C2CCC(C)CC2)c2cc(C3=CCCCC3)sc2C(=O)O)CC1 (stereo not given)
active: [4] 23.5 µM
not listed: [2] | [6] | [9] | [13] | [16]
inactive: all other assays above

O=C(Nc1ccccc1-c1cn2c(CN3CCNCC3)csc2n1)c1cnc2ccccc2n1
inactive: [1] | [6] | [19]
active: [17] 23.5 µM | [3] 18.7 µM | [5] 27.3 µM | [9] 13.2 µM | [10] 20.9 µM | [18] 8.33 µM | [12] 27.3 µM | [13] 33.2 µM | [14] 23.5 µM | [16] 23.5 µM

Clc1cc(Cl)cc(CNc2ncncc2-c2ccc3c(c2)OCO3)c1
active: [2] 18.7 µM | [3] 14.8 µM | [4] 13.2 µM | [6] 11.8 µM | [8] 16.6 µM
inactive: [1] | [7] | [15] | [16]

COc1cc(Nc2ncc(F)c(Nc3ccc4c(n3)NC(=O)C(C)(C)O4)n2)cc(OC)c1OC
inactive: [1] | [5] | [19] | [11] | [15]
active: [2] 3.72 µM | [3] 14.8 µM | [4] 0.418 µM | [6] 4.18 µM | [8] 0.935 µM | [12] 0.544 µM

CN(C)C1CCN(C(=O)c2ccc(NC(=O)Nc3nc(N4CCOCC4)nc(N4CCOCC4)n3)cc2)CC1
active: [1] 0.0658 µM | [2] 0.105 µM | [3] 0.0118 µM | [4] 0.0166 µM | [5] 0.0273 µM | [6] 1.32 µM | [8] 0.166 µM | [10] 0.187 µM | [18] 0.0526 µM | [12] 0.0217 µM | [13] 0.0662 µM | [14] 0.0935 µM
inactive: [16]

COc1ccc2c(Oc3ccc(NC(=O)c4c(C)n(CC(C)(C)O)n(-c5ccccc5)c4=O)cc3F)ccnc2c1
active: [2] 0.059 µM | [3] 23.5 µM | [4] 14.8 µM | [8] 26.4 µM | [12] 21.7 µM
inactive: [1] | [5] | [15]

Oc1ccc(C2=Cc3ccc(O)cc3OC2)cc1
active: [1] 7.39 µM | [2] 5.26 µM | [3] 2.35 µM | [4] 1.66 µM | [5] 12.2 µM | [6] 1.66 µM | [8] 11.8 µM | [10] 2.35 µM | [11] 4.85 µM | [13] 5.26 µM
inactive: [7] | [14] | [15]

CC(C)(C)Cn1c(N)nc2ccc(-c3[nH]c(C(C)(C)C)nc3-c3ccc(F)cc3)nc21
inactive: [6] | [8] | [10] | [15]
active: [1] 29.4 µM | [17] 23.5 µM | [3] 18.7 µM | [5] 24.3 µM | [9] 11.8 µM | [11] 27.3 µM | [12] 30.6 µM | [13] 20.9 µM | [16] 20.9 µM

O=C(O)CCC1CCC(c2cc(F)ccc2F)(S(=O)(=O)c2ccc(Cl)cc2)CC1 (stereo not given)
inactive: [1] | [6] | [19] | [15] | [16]
active: [17] 11.8 µM | [3] 1.48 µM | [4] 0.0662 µM | [9] 2.35 µM | [10] 2.35 µM | [13] 14.8 µM | [14] 9.35 µM

CO[C@H]1C[C@@H]2CC[C@@H](C)[C@@](O)(O2)C(=O)C(=O)N2CCCC[C@@H]2C(=O)O[C@H]([C@@H](C)C[C@@H]2CC[C@H](O)[C@H](OC)C2)CC(=O)[C@H](C)C=C(C)[C@@H](O)[C@@H](OC)C(=O)[C@H](C)C[C@H](C)C=CC=CC=C1C
inactive: [1] | [17] | [7] | [8] | [19] | [13] | [14] | [15] | [16]
active: [11] 9.68 µM

CC(=O)O[C@]1(C(C)=O)CC[C@@H]2[C@@H]3C[C@H](C)C4=CC(=O)CC[C@]4(C)[C@H]3CC[C@@]21C
inactive: [1] | [2] | [5] | [6] | [7] | [15]
active: [3] 18.7 µM | [4] 18.7 µM | [19] 24.1 µM | [9] 20.9 µM | [11] 24.3 µM | [12] 24.3 µM

O=C1Nc2ccc(Cl)cc2C(C#CC2CC2)(C(F)(F)F)O1 (stereo not given)
active: [17] 29.6 µM | [4] 13.2 µM | [8] 20.9 µM | [9] 23.5 µM | [12] 21.7 µM | [13] 41.8 µM
inactive: [1] | [6] | [18] | [15] | [16]
